# From PubChem BioAssay
# This is a sample that favours compounds with a hit; in the whole collection about 3.1% have one here.
# TSHR antag: Antagonists of the Thyroid Stimulating Hormone Receptor: HTS campaign; Thyrotropin receptor (Homo sapiens), P16473; TSHR-expressing cells, TSH-stimulated cAMP HTRF, 2 h; active compounds read low; activity change, negative = inhibition, % at 11.5 µM; 0.2% of 330,000 active; AID 504810, 2011;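 active means activity change below a set negative limit, meaning inhibition stronger than a set level, cut at about -70% in these data; inconclusive means activity change between two set negative limits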
#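 TSHR-expressing cells were treated with compounds, then stimulated with TSH at EC80 (4nM final) for 2 hours at 37 deg C. Cellular cAMP was measured by HTRF competition between lysate cAMP and cAMP-d2 for a cryptate-labelled anti-cAMP antibody.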
# VDR inhibitor: Inhibitors of the vitamin D receptor (VDR): qHTS; Vitamin D3 receptor (Homo sapiens), P11473; VDR-SRC2-3 peptide fluorescence polarization, 2 h; Potency, µM, hits mostly inhibitors; 0.93% of 400,000 active; AID 504847, 2011
# Target sequence (P11473 whole entry, looked up): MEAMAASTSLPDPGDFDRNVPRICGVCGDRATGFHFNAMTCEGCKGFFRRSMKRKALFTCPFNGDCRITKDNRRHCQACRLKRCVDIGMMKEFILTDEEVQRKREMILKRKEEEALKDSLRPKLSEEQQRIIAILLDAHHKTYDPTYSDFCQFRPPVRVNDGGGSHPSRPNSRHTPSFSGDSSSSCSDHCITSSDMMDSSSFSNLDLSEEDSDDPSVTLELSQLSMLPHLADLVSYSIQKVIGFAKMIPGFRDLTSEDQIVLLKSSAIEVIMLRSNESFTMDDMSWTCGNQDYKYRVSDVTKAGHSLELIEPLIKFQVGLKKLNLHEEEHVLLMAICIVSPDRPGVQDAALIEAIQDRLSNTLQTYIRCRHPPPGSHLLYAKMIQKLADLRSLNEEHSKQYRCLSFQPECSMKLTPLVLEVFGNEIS
#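 VDR–SRC2-3 interaction, FP format. Cmpds 23 nl via pintool, brief spin, 2 h ambient incubation.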
# TSG101-PTAP inh: qHTS Assay for Iinhibitors of HIV-1 Budding by Blocking the Interaction of PTAP/TSG101. Tumor susceptibility gene 101 protein (Homo sapiens), Q99816. Fluorescence polarization, FITC-PTAP peptide / Tsg101 binding. Potency, µM (series often up to 115 µM), actives largely listed as inhibitors. 340,000 tested, under 10 active. AID 493005, 2010; active means well fitted inhibition curve with a large enough effect in the main read-out, with a control signal flat, not every such curve was filed as active; inconclusive means small, poorly fitted or top-dose-only effect, or effect the other way, or a change in a side signal; inactive means no such curve, though single readings can be large or run the other way
#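 Fluorescence polarization binding of Tsg101 binding domain (10 uM final) to FITC-labeled PTAP peptide (50 nM final) in HEPES pH 7.5 buffer with NaCl, Tween 20, EDTA, TCEP. Compounds added before peptide; binding 20 min at RT.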
# PLK1 PBD inh: qHTS for Inhibitors of PLK1-PDB (polo-like kinase 1 - polo-box domain): Primary Screen; Serine/threonine-protein kinase PLK1 (Homo sapiens), P53350; Plk1 PBD binding of FITC phosphopeptide, fluorescence polarization; 2.8% of 360,000 active; Potency, µM, usual class: inhibitors; further: series mostly up to about 57 µM; nearly all actives have a fitted effect of over 65% in size
# uPA generation: qHTS for Inhibitors of Cell Surface uPA Generation; cell surface uPA generation assay, qHTS; Potency, µM (highest dose often 38.3 µM), usual class: inhibitors; 0.31% of 330,000 active; active means well fitted inhibition curve with a large enough effect; inconclusive means small, poorly fitted or top-dose-only effect; inactive means no such curve, though single readings can be large or run the other way; tested in mouse RAW 264.7 cells; further: nearly all actives have a fitted effect of over 55% in size
# Numbers stand for hits; - = inactive; ? = inconclusive; . = no result given. Unless noted, the call rests on the fitted dose curve; in most records, active means well fitted curve in the direction sought with a large enough effect; inconclusive means small, poorly fitted or top-dose-only effect, or another doubt; inactive means no such curve, though single readings can be large; an effect the other way counts as inactive or inconclusive.
SMILES,TSHR antag,VDR inhibitor,TSG101-PTAP inh,PLK1 PBD inh,uPA generation
CCCNC(=O)C1(C)CCCN(C(=O)c2ccccc2OC(F)(F)F)C1 (stereo not drawn),.,.,.,-,.
Cc1ccc(C(=O)Nc2ccc3ncccc3c2)cc1,-,-,-,-,-
O=C(COc1ncnc2ccccc12)N1CCN(S(=O)(=O)c2ccc(Cl)cc2)CC1,-,-,-,30µM,-
CCOc1ccc(N(CC)C(=O)COc2cc(=O)n(CC)c3ccccc23)cc1,-,-,-,27µM,-
COc1cc(NC(=S)N2CCCC(CO)C2)cc(OC)c1 (stereo not drawn),-,-,-,21.2µM,-
CC(C)c1ccc(CNn2cnnc2)cc1,-,-,-,27µM,-
Cc1ccc(C)c(Oc2coc3cc(OC(=O)c4cccs4)ccc3c2=O)c1,.,-,-,9.47µM,-
CCOc1cc(C2C3=C(CC(C)(C)CC3=O)OC3=C2C(=O)CC(C)(C)C3)cc([N+](=O)[O-])c1O,-,-,-,34µM,-
CN(C)c1cccc(C(=O)NCc2ccc(Cl)cc2)c1,-,-,-,19µM,-
O=C(Nc1cccc(Cl)c1)N1CCCC1,-,18µM,-,6µM,-
COc1cccc(NC(=O)c2cnc(SCC(=O)N3CCOCC3)n(C)c2=O)c1,.,-,.,.,.
COc1ccc(Cn2c(CCC(=O)NCc3ccc(Cl)cc3)nc3cccnc32)cc1,.,-,.,.,.
CCOc1cc(CNC(=O)c2cc(-c3ccccc3)n[nH]2)cc(OCC)c1OCC,.,-,.,.,.
CC(=O)Nc1ccc(NC(=O)Cn2c(CC(=O)N3CCCC3)nc3ccccc32)cc1,-,-,-,30µM,.
CCCCSCCCNC(=O)CN1C(=O)c2cccnc2Oc2ccc(Cl)cc21,.,-,.,.,.
COC(CNC(=O)c1cn(C)c2ccc(S(=O)(=O)N3CCOCC3)cc2c1=O)OC,-118,-,-,-,-
CCC(C)NC(=O)CN(c1ccc(OC)cc1)S(=O)(=O)c1ccccc1 (stereo not drawn),-,?,-,21µM,-
CC(C)CC1=NN(C(=O)c2ccncc2)C(O)(C(F)(F)F)C1 (stereo not drawn),-,?,-,23.8µM,-
FC(F)Oc1ccc(/C=N/n2c(Cc3ccc(Br)cc3)n[nH]c2=S)cc1,-,79.4µM,-,9.47µM,-
O=[N+]([O-])c1ccc(/C=N/n2c(COc3ccccc3)n[nH]c2=S)cc1,-,-,-,?,-
CCCCOC(=O)c1ccc(NC(=O)CN2C(=O)NC3(CCCCCC3)C2=O)cc1,-,-,-,-,8.9µM
Cc1nc2nc(NC(=O)CC(C)C)[nH]n2c(=O)c1Cc1ccccc1,.,-,.,.,.
CCC(c1nnnn1Cc1ccccc1)N(Cc1ccccc1)Cc1cc2cc(C)ccc2[nH]c1=O (stereo not drawn),.,-,.,.,.
O=C(c1cc(C(F)(F)F)cc(C(F)(F)F)c1)N1CCC[C@@]2(CCN(Cc3ccncc3)C2)C1,.,-,.,.,.
O=c1ncccn1[C@@H]1O[C@H](CO)[C@@H](O)[C@H]1O,.,-,.,.,.
SMILES,TSHR antag,VDR inhibitor,TSG101-PTAP inh,PLK1 PBD inh,uPA generation
CC(=O)NC(c1cc(Cl)c2cccnc2c1O)C1CC1 (stereo not drawn),-,-,-,.,4µM
Cc1ccc(S(=O)(=O)NC(=O)C2(C)CCN2C(=O)c2ccccc2CCc2ccccc2)cc1 (stereo not drawn),.,.,.,-,.
COC(=O)C1C(=O)C2=C(CC1C)NC(=O)CC2c1cccc(C)c1 (stereo not drawn),-,-,-,26.7µM,-
COc1cccc(/C=C/c2nc(C#N)c(N3CCCCC3)o2)c1,.,-,.,.,.
Cc1ccc(Cc2c(C)nc3nc(SCC(=O)NC(C)c4ccccc4)nn3c2C)cc1 (stereo not drawn),.,-,.,.,.
COc1ccc(C(=O)Nc2sc3c(c2C#N)CCN(C(C)=O)C3)cc1,-,-,-,-,-
COC(=O)c1ccccc1NC(=O)C(C)Oc1ccccc1 (stereo not drawn),-,?,-,2.99µM,-
O=C1NC(=O)/C(=C/c2ccco2)N1,-,-,.,.,-
CC1CCCCN1C(=O)CCn1c(=O)oc2ccccc21 (stereo not drawn),-,-,-,-,-
Cc1cc(OCC(=O)Nc2nc3c(s2)CCCC3)cc(C)c1Cl,.,-,.,.,.
CC(=O)Oc1cc2c3c(c1)/C(=C1/SC(=S)NC1=O)C(=O)N3C(C)(C)C=C2C,-,?,-,27µM,-
